Only some compounds are listed: those with a hit (about 1.9% of all), similar ones and a draw of the others.
MCL1-BIM inh: MCL1-BIM-BH3 interaction inhibition (human). Q07820. GST-MCL1 / FITC-Bim-BH3 fluorescence polarization. inhibition, % at 10.9 µM. 0.68% of 320,000 active;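 active = inhibition above the mean inhibition of all tested compounds plus 3 SD, set per campaign, cut at about 40% in these data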;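 also: 0% = DMSO wells and 100% = unlabeled Bim-BH3 peptide control; higher means more loss of mP so more displacement of Bim peptide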
LANA-H2B inh: blocks KSHV LANA binding to histone H2A/H2B; Q9QR71; cell-free LANA-H2A/H2B peptide, fluorescence polarization; inhibition, % (no concentration beside the values); 0.6% of 320,000 active; AID 2629; in the data active = inhibition mostly above about 10%, no sharp cut-off; inactive = mostly below about 6.7%
CR mimetic SO: caloric restriction mimetics inhibiting age-related superoxide in yeast | S. cerevisiae aged cells, superoxide DHE fluorescence; hits give low values | 0.18% of 330,000 active | superoxide response (% of plate mean), % at 10 µM;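 active = superoxide response under a set limit, about three screen SD below normal, cut at about 65% in these data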;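 also: yeast aged for seven days with compound at 30 °C before DHE staining; 100% = average MFI of all compound-treated wells on the plate with controls excluded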
BCLXL inh: inhibitors of human Bcl-xL; inhibition, % at 10.9 µM; Q07817; GST-Bcl-xL / FITC-Bim BH3 peptide fluorescence polarization; 0.7% of 320,000 active;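 active = inhibition above the mean of all tested compounds plus 3 SD, cutoff set per campaign, cut at about 30% in these data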;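 also: 0% = DMSO wells and 100% = unlabeled Bim-BH3 peptide competitor; inhibitors lower millipolarization by displacing the labeled peptide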
GLD-1 TGE inh: GLD-1-TGE RNA interaction inhibition (C. elegans) | purified GLD-1 + fluorescein TGE RNA, fluorescence polarization | inhibition, % at 5.96 µM | 0.44% of 320,000 active | AID 2280;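 active = percent inhibition above a per-plate cutoff, the plate mean of test compounds plus 3 SD, cut at about 30% in these data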;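 also: 0% = DMSO wells with GLD-1 and probe and 100% = wells lacking GLD-1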
Target sequence (Q17339 whole entry, looked up): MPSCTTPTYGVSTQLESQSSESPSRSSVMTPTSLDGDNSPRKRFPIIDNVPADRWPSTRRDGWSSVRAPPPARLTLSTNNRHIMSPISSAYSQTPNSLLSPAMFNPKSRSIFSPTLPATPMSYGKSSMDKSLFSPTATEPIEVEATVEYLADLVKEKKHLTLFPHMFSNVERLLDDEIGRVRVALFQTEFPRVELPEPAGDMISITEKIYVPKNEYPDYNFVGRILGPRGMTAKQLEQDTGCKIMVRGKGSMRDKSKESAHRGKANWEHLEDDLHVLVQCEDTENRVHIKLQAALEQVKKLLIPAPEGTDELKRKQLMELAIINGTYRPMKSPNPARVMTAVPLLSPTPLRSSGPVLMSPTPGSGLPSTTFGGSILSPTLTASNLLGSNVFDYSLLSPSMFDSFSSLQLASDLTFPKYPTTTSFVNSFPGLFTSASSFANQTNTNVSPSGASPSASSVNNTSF
MEX-5 binding: C. elegans MEX-5 TCR-2 RNA binding activity | MEX-5/FITC-TCR2 RNA binding, fluorescence polarization; hits give low values | Q9XUB2 | activity score (negative = inhibition of binding), % at 10 µM | AID 1832 | 0.38% of 300,000 active;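 active = inhibition past about -25% in most replicates, and total fluorescence under double the plate's negative control median, limit read from the data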;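 also: 0% = DMSO and -100% = 5 µM competing unlabeled TCR2 RNA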
Starred values were filed as active, the others as inactive; ! = not active in a repeat.

For CN(C)c1nc(N(C)C)nc(N(C)C)n1 the results were MCL1-BIM inh 2, LANA-H2B inh 19*!, CR mimetic SO 111, BCLXL inh 1, GLD-1 TGE inh 12 and MEX-5 binding -2.
`c1coc(C2Nc3cccc4cccc(c34)N2)c1` gave MCL1-BIM inh 58*, LANA-H2B inh 5, CR mimetic SO 88, BCLXL inh 51*, GLD-1 TGE inh 13 and MEX-5 binding -6.
For Cc1ccc(C(=O)N(C)Cc2nc3ccccc3c(=O)[nH]2)cc1NC(=O)c1ccco1 the results were LANA-H2B inh -2, CR mimetic SO 86 and GLD-1 TGE inh 2.
For CCOC(=O)C1=C(C)N=c2s/c(=C\c3ccc(C(=O)O)cc3)c(=O)n2C1c1ccc(OC)cc1OC (stereo unspecified) the results were MCL1-BIM inh 1, LANA-H2B inh 2, CR mimetic SO 97, BCLXL inh -1, GLD-1 TGE inh 2 and MEX-5 binding -5.
Screening COc1ccc(-c2nc(SCC(=O)NC3CCCCC3)n[nH]2)cc1 returned LANA-H2B inh 76*, CR mimetic SO 116 and MEX-5 binding 1.
For CCc1noc(C)c1C(=O)NC1CCCc2c1cnn2-c1ccc(C(C)(C)C)cc1 (stereo unspecified) the results were MCL1-BIM inh 5, LANA-H2B inh 0, CR mimetic SO 98, BCLXL inh 0, GLD-1 TGE inh 0 and MEX-5 binding 1.
`O=C(CSc1nnnn1-c1cccc2c1CCCC2)N1CCCC1` gave MCL1-BIM inh 4, LANA-H2B inh 4, CR mimetic SO 93, BCLXL inh 3, GLD-1 TGE inh -5 and MEX-5 binding -1.
Cc1noc(/C=C/N(C)C)c1S(=O)(=O)N1CCCC(C(=O)NC2CCCCC2)C1 (stereo unspecified) was read as MCL1-BIM inh -15, LANA-H2B inh 1, CR mimetic SO 92, BCLXL inh -13, GLD-1 TGE inh -13 and MEX-5 binding 4.
`CC(C)CC(NC(=O)c1cccc(Cl)c1)C(=O)O` (stereo unspecified) gave MCL1-BIM inh -1, LANA-H2B inh -6.2*, CR mimetic SO 96, BCLXL inh 6, GLD-1 TGE inh -7 and MEX-5 binding 1.
Screening O=C(CSc1n[nH]c(=O)[nH]c1=O)Nc1ccc2c(c1)C(=O)c1ccccc1C2=O returned MCL1-BIM inh 40*, LANA-H2B inh 3, CR mimetic SO 163, BCLXL inh 34*, GLD-1 TGE inh 20 and MEX-5 binding 0.
`CCOC(=O)/C=c1\s/c(=C\c2ccc3cc(OC)ccc3c2)c(=O)n1CC(=O)NCc1ccc2c(c1)OCO2` gave MCL1-BIM inh 3, LANA-H2B inh -1, CR mimetic SO 97, BCLXL inh 7, GLD-1 TGE inh 3 and MEX-5 binding -31*.
`O=C(NC(=S)/C(=C1\CCCCCN1)[N+](=O)[O-])c1ccccc1` gave LANA-H2B inh 1, CR mimetic SO 80 and GLD-1 TGE inh 3.
Screening Cc1c(S(=O)(=O)c2ccccn2)c(N)n(Cc2ccccc2)c1C returned MCL1-BIM inh 47*, LANA-H2B inh -1, CR mimetic SO 98, BCLXL inh 55*, GLD-1 TGE inh 22 and MEX-5 binding -2.
Screening CCN1/C(=C2/SC(=S)N(NC(C)=O)C2=O)Sc2ccccc21 returned LANA-H2B inh 1, CR mimetic SO 100 and MEX-5 binding -46*.
For O=C1C2C3C=CC(C4CC34)C2C(=O)N1/N=C/c1ccc(-c2ccc(Cl)cc2[N+](=O)[O-])o1 (stereo unspecified) the results were MCL1-BIM inh 18, LANA-H2B inh 9, CR mimetic SO 104, BCLXL inh 16, GLD-1 TGE inh 15 and MEX-5 binding 2.
CN(Cc1nc2ccccc2c(=O)[nH]1)C(=O)c1cccc(S(=O)(=O)N2CCc3ccccc32)c1 was read as LANA-H2B inh 1, CR mimetic SO 100 and GLD-1 TGE inh -2.
`Cn1ncc([N+](=O)[O-])c1C(=O)Nc1ccccc1Cl` gave MCL1-BIM inh 3, LANA-H2B inh 13*, CR mimetic SO 95, BCLXL inh 2, GLD-1 TGE inh -6 and MEX-5 binding -2.
`CCCCC(=O)Nc1ccc(Cl)cn1` gave MCL1-BIM inh 4, LANA-H2B inh 4, CR mimetic SO 100, BCLXL inh 4, GLD-1 TGE inh 6 and MEX-5 binding 0.
CC(/C=C\C=C\c1ccccc1)=N\NC(=O)c1cncc(Br)c1 was read as MCL1-BIM inh 11, LANA-H2B inh 77*, CR mimetic SO 82, BCLXL inh 2, GLD-1 TGE inh -2 and MEX-5 binding 1.
Cc1c2cnn(-c3ccccc3)c(=O)c2c(C)n1CCCC(=O)NCCN1CCN(C)CC1 was read as MCL1-BIM inh 7, LANA-H2B inh -3, CR mimetic SO 93, BCLXL inh 7, GLD-1 TGE inh 4 and MEX-5 binding -2.
Screening COc1ccc(Cl)cc1N(CC(=O)N1CCCC1)S(C)(=O)=O returned MCL1-BIM inh -1, LANA-H2B inh 2, CR mimetic SO 91, BCLXL inh 0, GLD-1 TGE inh 0 and MEX-5 binding 0.
`CCN(CC)c1ccc(/C=N/NC(=O)c2cccc(S(=O)(=O)Nc3ccccc3OC)c2)c(O)c1` gave MCL1-BIM inh -19, LANA-H2B inh -6, CR mimetic SO 107, BCLXL inh -10, GLD-1 TGE inh -31 and MEX-5 binding -31*.
`NCCc1cnc[nH]1` gave MCL1-BIM inh 15, LANA-H2B inh 22*!, CR mimetic SO 107, BCLXL inh 5, GLD-1 TGE inh 25 and MEX-5 binding 0.
Screening Cc1nc2cc(N)ccc2n1C1CCCCC1 returned MCL1-BIM inh 4, LANA-H2B inh 5, CR mimetic SO 87, BCLXL inh 0, GLD-1 TGE inh 1 and MEX-5 binding -39*.
`Cc1nc2cc(C(=O)O)ccc2n1C1CCCCC1` gave MCL1-BIM inh 5, LANA-H2B inh -2, CR mimetic SO 105, BCLXL inh 0, GLD-1 TGE inh 2 and MEX-5 binding -2.
Screening Cc1cc(F)ccc1S(=O)(=O)N1CCCCC1CCNC(=O)C(=O)NCc1ccccn1 (stereo unspecified) returned MCL1-BIM inh 2, LANA-H2B inh 2, CR mimetic SO 88, BCLXL inh 5, GLD-1 TGE inh 4 and MEX-5 binding 0.
For O=c1oc2ccc3ccccc3c2cc1-c1nc2ccccc2o1 the results were MCL1-BIM inh 5, LANA-H2B inh 2, CR mimetic SO 104, BCLXL inh 15, GLD-1 TGE inh 6 and MEX-5 binding -76*.
